Results as given in the supplement of paper PMC10646978.
± gives the standard deviation.

Assays:
Settings in all cases: modulator concentration 10 µM
[1] = test system: RAW-Dual (murine macrophage reporter line); experiment: NF-kB reporter (SEAP) activity fold change vs agonist alone; higher = enhanced NF-kB activity
Method in brief: (§1)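 Compound reached 10 μM final in each well by pin transfer, onto RAW-Dual murine macrophage reporter cells seeded at 50 000 per well in 384-well plates. After 1 hour at 37 °C, the cells were stimulated overnight with a PRR agonist. SEAP in the supernatant was read with QUANTI-Blue at 620 nm absorbance for NF-κB, and Lucia luciferase was read with QUANTI-Luc luminescence for IRF. Each signal was turned into fold change against the mean agonist-only control on the same plate, and two replicate plates were averaged with propagated errors.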

[2] = test system: RAW-Dual (murine macrophage reporter line); experiment: IRF reporter (Lucia luciferase) activity fold change vs agonist alone; higher = enhanced IRF activity
Method in brief: as §1

[3] = test system: RAW-Dual (murine macrophage reporter line); experiment: viability score (confluency relative to resting cells, overnight) (fraction); higher = more viable, active = viable (0.7 or more)
Method in brief: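 Compound was added at a final 10 μM to RAW-Dual macrophages in 384-well plates and left overnight. Confluency was imaged with IncuCyte, and two masks were generated in IncuCyte software over all imaged wells. Each viability score is confluency relative to resting cells, and a compound met the cutoff only when both masks were above 70% of resting cells.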

[4] = agonist: CpG ODN 1826 0.5 ug/mL

| SMILES | NF-kB reporter [1, 4] | NF-kB reporter ([1]; agonist: LPS 0.1 ug/mL) | NF-kB reporter ([1]; agonist: MPLA […]) | IRF reporter ([2]; agonist: 3'3'-cGAMP 10 ug/mL) | IRF reporter ([2]; agonist: LPS 0.1 ug/mL) | IRF reporter ([2]; agonist: MPLA […]) | viability score [3] |
| --- | --- | --- | --- | --- | --- | --- | --- |
| CCCCOc1ccc(S(=O)(=O)NCCCn2ccnc2)cc1 | 0.946 ± 0.078 | 1.18 ± 0.089 | 1.21 ± 0.071 | 1.07 ± 0.038 | 1.84 ± 0.13 | 1.58 ± 0.2 | 0.987 (active) |
| CC(=O)Oc1cccc2c1C(=O)c1c(OC(C)=O)cc(C(=O)O)cc1C2=O | 1.14 ± 0.088 | 1.04 ± 0.077 | 1.01 ± 0.049 | 0.971 ± 0.068 | 0.954 ± 0.033 | 0.939 ± 0.12 | 1 (active) |
| Cc1cc(C)c(NC(=O)C2C3CCC4C(CCC32)C4(Cl)Cl)c(C)c1 (stereo unspecified) | 1.01 ± 0.11 | 1.03 ± 0.079 | 1.02 ± 0.062 | 1.03 ± 0.027 | 1.61 ± 0.14 | 1.1 ± 0.11 | 1.01 (active) |
| CCOc1ccc2oc(-c3ccccc3)c(C(=O)N3CCN(C)CC3)c2c1 | 1.03 ± 0.052 | 1.09 ± 0.087 | 1.03 ± 0.05 | 1.05 ± 0.053 | 1.15 ± 0.13 | 1.26 ± 0.31 | 0.966 (active) |
| O=C(COC(=O)c1ccc2ccccc2n1)c1ccc(Br)cc1 | 0.988 ± 0.16 | 1.05 ± 0.11 | 1.06 ± 0.14 | 0.972 ± 0.033 | 1.29 ± 0.25 | 1.42 ± 0.26 | 1 (active) |
| COCC(C)NC(=O)c1ccc(Cl)c(Cl)c1 (stereo unspecified) | 1.13 ± 0.12 | 0.926 ± 0.079 | 0.984 ± 0.043 | 0.953 ± 0.034 | 0.966 ± 0.05 | 0.992 ± 0.1 | 0.997 (active) |
| CC(=O)Oc1cc(C(F)(F)F)ccc1C(=O)O | 0.977 ± 0.13 | 1.05 ± 0.19 | 0.91 ± 0.053 | 0.976 ± 0.03 | 1.32 ± 0.32 | 1.21 ± 0.23 | 1 (active) |
| Cc1ccc(CNC(=O)CN(c2cccc3ccccc23)S(C)(=O)=O)cc1 | 0.97 ± 0.078 | 1.03 ± 0.098 | 0.957 ± 0.073 | 1.08 ± 0.031 | 1.47 ± 0.28 | 1.07 ± 0.096 | 1.01 (active) |
| O=C(CN(CCc1ccccc1)S(=O)(=O)c1ccc(Cl)cc1)NCc1ccncc1 | 1.03 ± 0.19 | 0.976 ± 0.076 | 0.941 ± 0.12 | 0.954 ± 0.025 | 1.17 ± 0.11 | 1.16 ± 0.26 | 1.01 (active) |
| CNCc1cc(-c2ccccc2F)n(S(=O)(=O)c2cccnc2)c1.O=C(O)/C=C/C(=O)O | 0.612 ± 0.05 | 1.04 ± 0.076 | 0.98 ± 0.021 | 0.931 ± 0.054 | 0.97 ± 0.056 | 0.855 ± 0.089 | 0.999 (active) |
| Cc1ccc2sc(NC(=O)c3cccc(N4C(=O)CCC4=O)c3)nc2c1C | 0.946 ± 0.097 | 0.877 ± 0.074 | 1.11 ± 0.12 | 0.939 ± 0.03 | 1.39 ± 0.19 | 1.57 ± 0.21 | 1.02 (active) |
| CC(C)c1ccccc1NC(=O)C1COCC(=O)N1Cc1ccccc1 (stereo unspecified) | 0.983 ± 0.063 | 0.996 ± 0.15 | 1.08 ± 0.058 | 0.985 ± 0.074 | 1.15 ± 0.26 | 1.29 ± 0.51 | 0.979 (active) |
| COc1ccc(CNS(=O)(=O)c2ccc3ccccc3c2)cc1 | 0.795 ± 0.074 | 0.899 ± 0.079 | 1.13 ± 0.11 | 0.974 ± 0.052 | 1.49 ± 0.11 | 1.7 ± 0.17 | 0.972 (active) |
